Values joined by “and” are separate entries in the source; they are usually repeats but may differ in a detail not shown here. Identical values can stand only once. Results filed as inconclusive are left out. Where a call stands in place of a potency, no number is given. Active and inactive are the calls of the source. Unless noted, the call rests on the fitted dose curve; in most records, active means well fitted curve in the direction sought with a large enough effect; inconclusive means small, poorly fitted or top-dose-only effect, or another doubt; inactive means no such curve, though single readings can be large; an effect the other way counts as inactive or inconclusive.
How the values were obtained:
[1] = qHTS to identify inhibitors of the type 1 interferon - major histocompatibility complex class I in skeletal muscle: primary screen against the NCATS Mechanism Interrogation Plate v5.0 (MIPE) Libary (AID 1347411); further: nearly all actives have a fitted effect of over 65% in size; further: potency means the concentration at half of the fitted maximal effect
In short: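 Luminescence from HiBiT-tagged endogenous HLA-B*08:01 served as the MHC class I read-out. CRISPR-engineered C25cl48 human myoblasts received 4.0 ng/ml IFN-beta plus compound for 24 hrs, with an 11-point, 1:3 series topping at 46 uM final.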

[2] = target: Calcium and integrin-binding protein 1 (Homo sapiens) (UniProt Q99828); test: Primary qHTS for Identification of Calcium Integrin Binding Protein 1 (CIB1) Competitor (AID 1508620);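 further: GST tagged CIB1 binding a fluorescein labelled alphaIIb integrin peptide tracer; top concentration of the series differs between compounds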
In short: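 Fluorescence polarization competition: CIB1-GST (1 uM final) preincubated with compound 15 min at room temperature, then FITC-labeled alphaIIb peptide (100 nM final) added for another 15 min. Polarization read at Ex 480/Em 540.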

[3] = Primary qHTS for inhibitors of nuclear receptor binding SET domain protein 2 (NSD2) in an isogenic RCH-ACV NSD2 p.E1099K mutant (9B) (AID 1645876); further: nearly all actives have a fitted effect of over 70% in size; further: potency means the concentration at half of the fitted maximal effect
[4] = Primary qHTS for inhibitors of nuclear receptor binding SET domain protein 2 (NSD2) in an RCH-ACV wild type WT cells (2C) (AID 1645877); further: nearly all actives have a fitted effect of over 70% in size; further: potency means the concentration at half of the fitted maximal effect
[5] = target: Catechol O-methyltransferase (Homo sapiens) (UniProt P21964); test: Confirmatory Screen for Target Class Profiling of Small Molecule Inhibitors of Methyltransferases (AID 1745852); conditions: MTase-Glo luminescence, SAH detection, recombinant enzyme; measured here: COMT max response; stronger effect = lower value
[6] = target: Protein phosphatase 1D (Homo sapiens) (UniProt O15297); test: RapidFire Mass Spectrometry qHTS Assay for Modulators of WT P53-Induced Phosphatase 1 (WIP1) (AID 1347424);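 further: amount of dephosphorylated VEPPL-S-QETFS peptide product formed by WIP1; series mostly up to about 63 µM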
In short: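 WIP1 (10 nM final) was preincubated 1 h at room temperature with compounds in Tris-HCl pH 7.5, 30 mM MgCl2, TCEP, EGTA, BSA; 2 uM VEPPL-pS-QETFS phosphopeptide was added for 5 min, quenched with formic acid, and dephosphorylated product quantified by RapidFire MS.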

[7] = target: Protein phosphatase 1D (Homo sapiens) (UniProt O15297); test: Rhodamine-PBP qHTS Assay for Modulators of WT P53-Induced Phosphatase 1 (WIP1) (AID 1347425)
In short: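 Read-out: Rhodamine-PBP fluorescence (ex 525/em 598 nm) for released Pi, read each minute for 11 min after adding 10 uM VEPPL-pS-QETFS; signal taken as f1 minus pre-substrate f0. Enzyme 5 nM WIP1 with 1 hr room-temperature compound preincubation.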

[8] = Primary qHTS for inhibitors of La Crosse Virus (LACV) - induced cell death in SH-SY5Y cells (AID 1508616);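 further: top concentration of the series differs between compounds; higher means more rescue of cells from virus-induced death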
In short: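 Protection against LACV-induced cell death is scored in SH-SY5Y cells exposed to compounds and virus (0.01 MOI) for 6 days. Data normalized to virus-infected DMSO wells and virus-free DMSO wells.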

[9] = Primary qHTS for small molecule stabilizers of the endoplasmic reticulum resident proteome: Secreted ER Calcium Modulated Protein (SERCaMP) assay (AID 1508630)
In short: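 GLuc-SERCaMP-expressing SH-SY5Y cells, pretreated 16 h with compound, are challenged with thapsigargin to empty ER calcium stores; after 4 h, coelenterazine is added directly to the medium and luminescence is imaged.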

[10] = A High-Content qHTS Against Drug Library for the Identification of Small Molecules that Inhibit DYT1 Early Onset Primary Dystonia-Associated Cell Pathology (AID 1645839; calls by dose curve; further: series mostly up to about 46 µM)
In short: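 Readout: %pathology, the punctate EGFP-TorsinA distribution from imaging, as the primary channel and cell count as the toxicity counterscreen. HEK293 Flp-In cells expressing delE TorsinA were induced with tetracycline and treated with compound for 48 h.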

[11] = target: Cytochrome P450 2C9 (Homo sapiens) (UniProt P11712); test: Cytochrome P450 family 2 subfamily C member 9 (CYP2C9) small molecule antagonists: luciferase biochemical (cell-free) qHTS assay (AID 1645842; active means well fitted curve in the direction sought with a large enough effect in the repeat runs; an effect the other way counts as inactive or inconclusive; further: nearly all actives have a fitted effect of over 55% in size; further: potency means the concentration at half of the fitted maximal effect; on activity change, negative = inhibition: series mostly up to about 57 µM)
In short: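 Luminescence, after 20 min with luciferin detection reagent, reflected CYP2C9 turnover during a 1 h NADPH-driven reaction at 37C. Enzyme-substrate mix contained 0.4% bovine serum albumin and was preincubated with compound 10 min at room temperature.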

[12] = target: Cytochrome P450 2D6 (Homo sapiens) (UniProt P10635); test: Cytochrome P450 family 2 subfamily D member 6 (CYP2D6) small molecule antagonists: luciferase biochemical (cell-free) qHTS assay (AID 1645840; active means well fitted curve in the direction sought with a large enough effect in the repeat runs; an effect the other way counts as inactive or inconclusive; further: potency means the concentration at half of the fitted maximal effect; nearly all actives have a fitted effect of over 55% in size)
In short: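 P450-Glo luminescent screen: recombinant CYP2D6 enzyme–proluciferin substrate mix preincubated with compound 10 min at room temperature, then NADPH regeneration added for 1 h at room temperature. Detection reagent added for 20 min; luciferin light read as relative luminescence units.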

[13] = target: Cytochrome P450 3A4 (Homo sapiens) (UniProt P08684); test: Cytochrome P450 family 3 subfamily A member 4 (CYP3A4) small molecule antagonists: luciferase qHTS assay (AID 1645841; active means well fitted curve in the direction sought with a large enough effect in the repeat runs; an effect the other way counts as inactive or inconclusive; further: nearly all actives have a fitted effect of over 45% in size)
In short: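 P450-Glo CYP3A4 enzyme with proluciferin substrate was preincubated with DMSO-dissolved compounds for 10 min at room temperature. NADPH regeneration solution started a 1 h reaction. Detection reagent stopped it, and luminescence was read after 20 min.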

Chain of Calcium and integrin-binding protein 1 (Homo sapiens) (Q99828 whole entry, looked up): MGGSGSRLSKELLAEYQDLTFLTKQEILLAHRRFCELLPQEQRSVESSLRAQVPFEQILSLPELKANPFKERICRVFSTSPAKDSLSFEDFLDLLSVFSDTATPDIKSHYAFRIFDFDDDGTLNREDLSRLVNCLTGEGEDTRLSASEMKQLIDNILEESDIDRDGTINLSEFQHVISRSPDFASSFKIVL
Chain of Cytochrome P450 2D6 (Homo sapiens) (P10635 whole entry, looked up): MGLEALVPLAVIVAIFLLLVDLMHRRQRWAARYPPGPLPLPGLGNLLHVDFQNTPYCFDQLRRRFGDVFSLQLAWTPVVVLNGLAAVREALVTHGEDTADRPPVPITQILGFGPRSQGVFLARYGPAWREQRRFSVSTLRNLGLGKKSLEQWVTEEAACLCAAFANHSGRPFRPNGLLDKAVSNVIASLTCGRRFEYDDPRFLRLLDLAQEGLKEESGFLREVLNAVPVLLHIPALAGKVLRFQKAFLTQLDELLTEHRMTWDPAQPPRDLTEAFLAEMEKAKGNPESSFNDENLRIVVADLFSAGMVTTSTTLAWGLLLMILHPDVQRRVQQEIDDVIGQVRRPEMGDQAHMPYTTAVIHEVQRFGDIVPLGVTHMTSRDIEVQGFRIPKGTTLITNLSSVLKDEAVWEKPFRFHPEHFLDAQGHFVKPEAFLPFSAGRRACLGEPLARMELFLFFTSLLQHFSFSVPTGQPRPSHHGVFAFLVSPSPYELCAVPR
Chain of Cytochrome P450 2C9 (Homo sapiens) (P11712 whole entry, looked up): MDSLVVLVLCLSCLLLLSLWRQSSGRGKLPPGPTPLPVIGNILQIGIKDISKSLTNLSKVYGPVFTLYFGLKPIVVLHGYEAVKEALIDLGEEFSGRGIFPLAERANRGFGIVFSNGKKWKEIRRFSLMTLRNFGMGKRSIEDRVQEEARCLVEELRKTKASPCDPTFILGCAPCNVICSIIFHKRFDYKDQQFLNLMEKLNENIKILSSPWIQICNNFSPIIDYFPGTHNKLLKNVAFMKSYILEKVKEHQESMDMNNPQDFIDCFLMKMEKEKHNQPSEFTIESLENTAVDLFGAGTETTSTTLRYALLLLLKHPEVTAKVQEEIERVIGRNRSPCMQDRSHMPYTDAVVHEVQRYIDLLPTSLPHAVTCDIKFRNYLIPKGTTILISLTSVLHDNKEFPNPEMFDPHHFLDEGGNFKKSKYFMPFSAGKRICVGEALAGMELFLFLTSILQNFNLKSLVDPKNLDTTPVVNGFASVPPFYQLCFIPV
Chain of Catechol O-methyltransferase (Homo sapiens) (P21964 whole entry, looked up): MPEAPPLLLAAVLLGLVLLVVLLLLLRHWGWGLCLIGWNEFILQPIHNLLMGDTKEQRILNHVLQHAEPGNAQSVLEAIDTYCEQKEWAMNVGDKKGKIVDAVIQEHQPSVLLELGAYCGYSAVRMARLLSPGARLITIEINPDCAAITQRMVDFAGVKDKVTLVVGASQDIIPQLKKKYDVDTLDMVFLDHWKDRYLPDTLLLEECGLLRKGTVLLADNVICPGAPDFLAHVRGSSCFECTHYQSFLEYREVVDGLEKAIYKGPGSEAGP
Chain of Protein phosphatase 1D (Homo sapiens) (O15297 whole entry, looked up): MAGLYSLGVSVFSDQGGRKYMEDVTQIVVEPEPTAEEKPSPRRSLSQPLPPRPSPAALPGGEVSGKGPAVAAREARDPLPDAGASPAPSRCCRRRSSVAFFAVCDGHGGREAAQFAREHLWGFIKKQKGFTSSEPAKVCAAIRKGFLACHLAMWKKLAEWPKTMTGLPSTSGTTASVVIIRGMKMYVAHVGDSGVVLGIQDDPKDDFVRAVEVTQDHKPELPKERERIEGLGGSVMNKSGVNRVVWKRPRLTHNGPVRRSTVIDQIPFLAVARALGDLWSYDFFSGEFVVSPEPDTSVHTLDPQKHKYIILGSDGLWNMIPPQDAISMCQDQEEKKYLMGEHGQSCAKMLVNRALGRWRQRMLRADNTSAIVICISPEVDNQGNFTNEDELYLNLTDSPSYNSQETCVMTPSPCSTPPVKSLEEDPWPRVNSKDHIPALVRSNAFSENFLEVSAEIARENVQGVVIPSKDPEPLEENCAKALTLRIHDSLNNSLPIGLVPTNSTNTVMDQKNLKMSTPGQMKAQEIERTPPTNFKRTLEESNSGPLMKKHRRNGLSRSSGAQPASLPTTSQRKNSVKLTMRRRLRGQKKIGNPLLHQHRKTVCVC
Chain of Cytochrome P450 3A4 (Homo sapiens) (P08684 whole entry, looked up): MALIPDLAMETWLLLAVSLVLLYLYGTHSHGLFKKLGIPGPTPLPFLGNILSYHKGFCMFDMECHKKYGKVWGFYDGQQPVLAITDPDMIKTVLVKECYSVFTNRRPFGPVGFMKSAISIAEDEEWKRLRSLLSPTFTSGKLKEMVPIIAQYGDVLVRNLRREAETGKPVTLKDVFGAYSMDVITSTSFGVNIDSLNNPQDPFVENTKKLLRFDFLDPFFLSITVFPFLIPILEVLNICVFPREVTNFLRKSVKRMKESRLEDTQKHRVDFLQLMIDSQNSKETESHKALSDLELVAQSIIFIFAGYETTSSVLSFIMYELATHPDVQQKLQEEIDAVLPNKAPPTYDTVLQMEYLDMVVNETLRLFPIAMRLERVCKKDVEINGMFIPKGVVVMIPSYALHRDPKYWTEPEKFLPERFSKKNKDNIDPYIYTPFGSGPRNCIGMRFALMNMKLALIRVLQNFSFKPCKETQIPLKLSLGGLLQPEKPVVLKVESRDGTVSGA

Question: What does the source list for `Cc1nc([C@](C)(O)CO)sc1-c1cnc(N)c(O[C@H](C)c2cc(F)ccc2-n2nccn2)c1`?
Answer: Potency [1]: inactive; Potency [2]: inactive; Potency [3]: 8.33 µM (active); Potency [4]: 13.2 µM (active); activity [5]: -59.6%

Question: Which Potency [2] does the source give for `O=C(O)COCCN1CCN([C@H](c2ccccc2)c2ccc(Cl)cc2)CC1` here?
Answer: Its Potency is “inactive”.

Question: For `CCC(C(=O)O)c1ccc(N2Cc3ccccc3C2=O)cc1` (configuration not stated), which Potency [6] is on record?
Answer: The Potency was “inactive”.

Question: What about the outcome [7] of the same molecule?
Answer: Its outcome is “inactive”.

Question: What about the outcome [8] of the same molecule?
Answer: The outcome was “inactive”.

Question: And the Potency [2]?
Answer: Its Potency is “inactive”.

Question: What about the outcome [9] of the same molecule?
Answer: The outcome was “inactive”.

Question: What about the Potency [10] of the same molecule?
Answer: Its Potency is “inactive”.

Question: And the Potency [11]?
Answer: The Potency was “inactive”.

Question: And the Potency [3]?
Answer: Its Potency is “inactive”.

Question: And the Potency [4]?
Answer: The Potency was “inactive”.

Question: With `CCN1CCN(Cc2ccc(NC(=O)c3ccc(C)c(NC(=O)c4cncc(-c5cccs5)c4)c3)cc2C(F)(F)F)CC1` as the molecule, how does the Potency [1] read?
Answer: The Potency was 2.94 µM (active).

Question: What about the Potency [12] of the same molecule?
Answer: Its Potency is 3.38 µM (active).

Question: And the Potency [3]?
Answer: The Potency was 45.9 nM (active) and 166 nM (active).

Question: And the Potency [4]?
Answer: The Potency was 51.5 nM (active) and 186 nM (active).

Question: With `Cc1cc(Nc2cc(N3CCN(C)CC3)nc(/C=C/c3ccccc3)n2)n[nH]1` as the molecule, how does the Potency [1] read?
Answer: The Potency was 5.23 µM (active).

Question: What about the Potency [2] of the same molecule?
Answer: The Potency was “inactive”.

Question: And the Potency [3]?
Answer: The Potency was 728 nM (active) and 934 nM (active).

Question: What about the Potency [4] of the same molecule?
Answer: The Potency was 649 nM (active) and 742 nM (active).

Question: For `CN1CCN(C2CCC(n3cc(-c4ccc(Oc5ccccc5)cc4)c4c(N)ncnc43)CC2)CC1` (configuration not stated), which Potency [1] is on record?
Answer: The Potency was 11.7 µM (active).

Question: What about the Potency [12] of the same molecule?
Answer: Its Potency is 12 µM (active).

Question: And the Potency [13]?
Answer: Its Potency is “inactive”.

Question: What about the Potency [11] of the same molecule?
Answer: Its Potency is “inactive”.

Question: And the Potency [3]?
Answer: Its Potency is 20.5 nM (active) and 74.2 nM (active).

Question: What about the Potency [4] of the same molecule?
Answer: Its Potency is 72.8 nM (active) and 74.2 nM (active).

Question: What about the activity [5] of the same molecule?
Answer: The activity was -15.7%.

Question: What does the source list for `C[C@H]1[C@H](O)O[C@@H]2O[C@@]3(C)CC[C@H]4[C@H](C)CC[C@@H]1[C@@]24OO3`?
Answer: Potency [1]: inactive; Potency [2]: inactive; Potency [3]: 1.18 µM (active); Potency [4]: 0.833 µM (active)

Question: For `CN(C)C/C=C/C(=O)Nc1cccc(C(=O)Nc2cccc(Nc3ncc(Cl)c(-c4c[nH]c5ccccc45)n3)c2)c1`, which Potency [1] is on record?
Answer: The Potency was 0.658 µM (active).

Question: What about the Potency [2] of the same molecule?
Answer: The Potency was “inactive”.

Question: What about the Potency [3] of the same molecule?
Answer: The Potency was 64.9 nM (active) and 148 nM (active).

Question: What about the Potency [4] of the same molecule?
Answer: Its Potency is 72.8 nM (active) and 132 nM (active).

Question: And the activity [5]?
Answer: The activity was -3.58%.

Question: Which Potency [1] does the source give for `CC1=C(CO)C(=O)O[C@@H]([C@@H](C)[C@H]2CC[C@H]3[C@@H]4C[C@H]5O[C@]56[C@@H](O)C=CC(=O)[C@]6(C)[C@H]4CC[C@]23C)C1` here?
Answer: Its Potency is 0.466 µM (active).

Question: And the Potency [2]?
Answer: Its Potency is “inactive”.

Question: And the Potency [3]?
Answer: The Potency was 448 nM (active) and 263 nM (active).

Question: What about the Potency [4] of the same molecule?
Answer: Its Potency is 709 nM (active) and 263 nM (active).

Question: With `CN1CCN(c2ccc(C(=O)Nc3n[nH]c4ccc(Cc5cc(F)cc(F)c5)cc34)c(NC3CCOCC3)c2)CC1` as the molecule, how does the Potency [1] read?
Answer: Its Potency is 16.5 µM (active).

Question: What about the Potency [2] of the same molecule?
Answer: Its Potency is “inactive”.

Question: And the Potency [3]?
Answer: Its Potency is 3.25 µM (active) and 4.68 µM (active) and 6.51 µM (active).

Question: And the Potency [4]?
Answer: Its Potency is 3.65 µM (active) and 4.17 µM (active) and 6.51 µM (active).

Question: With `CC(=O)OC1/C(C)=C/C(=O)C(OC(C)=O)C(C)(C)/C=C/C(C)C(=O)C2(OC(C)=O)CC(C)C(OC(=O)c3ccccc3)C12` (configuration not stated) as the molecule, how does the Potency [2] read?
Answer: Its Potency is “inactive”.

Question: For `C[C@@H]1O[C@@H](O[C@H]2[C@H](OC(=O)[C@]34CCC(C)(C)C[C@H]3C3=CCC5[C@@]6(C)C[C@H](O)[C@H](O[C@@H]7O[C@H](CO)[C@@H](O[C@H]8OC[C@](O)(CO)[C@H]8O)[C@H](O)[C@H]7O)[C@@](C)(CO)C6[C@H](O)C[C@@]5(C)[C@]3(C)C[C@H]4O)OC[C@H](O)[C@@H]2O)[C@H](O)[C@H](O)[C@H]1O[C@@H]1OC[C@@H](O)[C@H](O[C@@H]2OC[C@](O)(CO)[C@H]2O)[C@H]1O` (some centres not stated), which activity change, negative = inhibition [2] is on record?
Answer: The activity change, negative = inhibition was -2.92% [at 12.4 µM] (inactive).

Question: What does the source list for `CC(O)c1cc(C(=O)N[C@@H](C)Cn2ccc(-c3ccc(C#N)c(Cl)c3)n2)n[nH]1` (some centres not stated)?
Answer: Potency [1]: inactive; Potency [2]: inactive; Potency [4]: 20.9 µM (active)

Question: With `CC1(C)CCCC2(C)C1CC(=O)C13CC(CCC12)C(O)(CO)C3` (configuration not stated) as the molecule, how does the Potency [2] read?
Answer: Its Potency is “inactive”.

Question: With `COc1ccc(N(C)c2nc(C)nc3ccccc23)cc1` as the molecule, how does the Potency [1] read?
Answer: The Potency was “inactive”.

Question: And the Potency [2]?
Answer: Its Potency is “inactive”.

Question: And the Potency [3]?
Answer: The Potency was 0.0132 µM (active).

Question: What about the Potency [4] of the same molecule?
Answer: The Potency was 0.0118 µM (active).

Question: For `CC(=O)O[C@@H]1c2c3c(cc(O)c2C(=O)O[C@@H]1C)O[C@@]1(C)[C@@H](O)C[C@H]2C(C)(C)C(=O)C=C[C@]2(C)[C@@H]1C3`, which Potency [2] is on record?
Answer: The Potency was “inactive”.

Question: Which results are given for `COCCOc1cnc2ccn([C@H](C)c3nnc4c(F)cc(-c5cnn(C)c5)cn34)c(=O)c2c1`?
Answer: Potency [1]: inactive; Potency [2]: inactive; Potency [3]: inactive; Potency [4]: inactive

Question: Which Potency [1] does the source give for `CCNC(=O)Nc1ncc(-c2cc(-c3c(C)cc(OC)cc3C)nc(-c3cnccn3)n2)s1` here?
Answer: The Potency was “inactive”.

Question: What about the Potency [12] of the same molecule?
Answer: The Potency was 8.49 µM (active).

Question: What about the Potency [11] of the same molecule?
Answer: Its Potency is 3.79 µM (active).

Question: And the Potency [3]?
Answer: Its Potency is “inactive”.

Question: What about the Potency [4] of the same molecule?
Answer: The Potency was “inactive”.

Question: For `O=C(O)c1ccc(CN2CCC(CN[C@@H]3C[C@H]3c3ccccc3)CC2)cc1`, which Potency [1] is on record?
Answer: The Potency was “inactive”.

Question: What about the Potency [2] of the same molecule?
Answer: Its Potency is “inactive”.

Question: What about the Potency [3] of the same molecule?
Answer: The Potency was “inactive”.

Question: What about the Potency [4] of the same molecule?
Answer: Its Potency is “inactive”.

Question: And the activity [5]?
Answer: The activity was 4.43%.

From PubChem BioAssay (NCATS)
